Compound activity from PubChem.
Sampled rows, rich in hits. Any-hit rate of the full collection: about 10%.
Six1-Eya2 blk: Six1/Eya2 interaction inhibition | AID 651725 | AlphaScreen GST-Six1/His-Eya2 binding, biochemical; stronger effect = lower value | Q15475+O00167 | activity change, % (concentration not given with the values) | actives 0.56% (n = 360,000); in the data active means activity change below about -65%; inconclusive means mostly about -30% to -63%; further: on the % scale 0 is the no-effect control and ±100 the full control effect
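Compounds are tested against tagged Six1 and Eya2 proteins bridged by glutathione donor and nickel acceptor beads; after a one-hour incubation at 37 °C without light, AlphaScreen emission is recorded.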
CtBP-E1A blk: CtBP/E1A binding inhibition. AlphaScreen GST-E1A/His-CtBP binding, 1536-well; stronger effect = lower value. activity change, % (test concentration not listed). actives 0.49% (n = 340,000). AID 651724; in the data active means activity change below about -65%; inconclusive means mostly about -30% to -63%; further: on the % scale 0 is the no-effect control and ±100 the full control effect
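AlphaScreen with 125 nM GST-E1A and 125 nM His-CtBP (5X stocks) in Tris pH 8.0, 300 mM NaCl, BSA, Tween 20, TCEP. Compounds preincubated 2 h at 37 deg C, then glutathione donor/nickel acceptor beads added for 1 h at 37 deg C in dark.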
JMJD2A Tudor inh: JMJD2A Tudor domain (human) inhibition | O75164 | AlphaScreen JMJD2A-Tudor / H3K4me3 peptide binding | Potency, µM (series often up to 114 µM), inactives show top-dose activity change, negative = inhibition, usual class: inhibitors | actives 4.4% (n = 390,000); further: potency means the concentration at half of the fitted maximal effect; on the % scale 0 is the no-effect control and ±100 the full control effect; nearly all actives have a fitted effect of over 50% in size
Target sequence (O75164 whole entry, looked up, the tested form may be a part): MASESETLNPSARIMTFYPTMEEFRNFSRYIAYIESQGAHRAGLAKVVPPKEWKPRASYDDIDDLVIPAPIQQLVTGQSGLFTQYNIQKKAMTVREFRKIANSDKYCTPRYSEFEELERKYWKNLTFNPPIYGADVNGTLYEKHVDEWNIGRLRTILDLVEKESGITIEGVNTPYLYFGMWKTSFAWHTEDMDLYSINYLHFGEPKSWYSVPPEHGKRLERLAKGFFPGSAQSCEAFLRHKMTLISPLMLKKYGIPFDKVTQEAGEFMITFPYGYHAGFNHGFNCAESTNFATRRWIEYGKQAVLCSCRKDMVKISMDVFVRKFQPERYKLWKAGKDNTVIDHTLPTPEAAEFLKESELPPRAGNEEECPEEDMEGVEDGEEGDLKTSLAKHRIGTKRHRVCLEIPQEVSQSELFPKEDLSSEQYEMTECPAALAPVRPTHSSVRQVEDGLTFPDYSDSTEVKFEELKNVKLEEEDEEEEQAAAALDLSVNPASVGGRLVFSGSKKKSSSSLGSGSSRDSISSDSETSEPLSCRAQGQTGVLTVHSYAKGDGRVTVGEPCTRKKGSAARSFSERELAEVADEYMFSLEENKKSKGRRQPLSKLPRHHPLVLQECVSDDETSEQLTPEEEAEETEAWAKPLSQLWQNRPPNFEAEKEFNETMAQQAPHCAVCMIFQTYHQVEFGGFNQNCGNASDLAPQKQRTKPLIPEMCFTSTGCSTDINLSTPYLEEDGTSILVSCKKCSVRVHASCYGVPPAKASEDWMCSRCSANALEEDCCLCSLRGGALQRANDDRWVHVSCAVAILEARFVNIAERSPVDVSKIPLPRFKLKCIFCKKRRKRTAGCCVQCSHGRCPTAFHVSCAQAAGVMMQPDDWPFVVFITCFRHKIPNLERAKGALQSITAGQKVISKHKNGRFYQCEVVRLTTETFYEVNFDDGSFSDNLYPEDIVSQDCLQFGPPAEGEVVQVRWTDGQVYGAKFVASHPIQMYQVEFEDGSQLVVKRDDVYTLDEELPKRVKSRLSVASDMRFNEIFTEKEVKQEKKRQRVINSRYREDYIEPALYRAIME
G9a block: G9a (human) methyltransferase inhibition. Potency, µM (highest dose often 102 µM), for inactives: top-dose activity, negative = inhibition, usual class: inhibitors. Q96KQ7. AID 504332. G9a H3K9 monomethylation, AlphaScreen, 2 h. actives 8.8% (n = 350,000); further: potency means the concentration at half of the fitted maximal effect; on the % scale 0 is the no-effect control and ±100 the full control effect; nearly all actives have a fitted effect of over 75% in size
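Methyltransferase reactions run at room temperature for 2 h (20 nM enzyme, 500 nM biotin-H3K9 peptide, 20 uM SAM) after a 15 min compound preincubation; product detected by AlphaScreen beads and anti-H3K9me1 antibody.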
BAZ2B block: BAZ2B (human) inhibition; Q9UIF8; AlphaScreen BAZ2B-H3K14Ac peptide displacement; Potency, µM (titrated, usually from 114 µM), inactives show at the highest dose activity change, negative = inhibition, hits mostly inhibitors; actives 4.4% (n = 360,000); further: potency means the concentration at half of the fitted maximal effect; on the % scale 0 is the no-effect control and ±100 the full control effect; nearly all actives have a fitted effect of over 60% in size
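Multi-concentration screen (max 110 uM) measuring displacement of acetylated histone H3 peptide from BAZ2B by AlphaScreen, using 50 nM protein, 50 nM peptide and 10 ug/mL streptavidin donor plus Ni-chelate acceptor beads.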
HP1b binding inh: blocks HP1-beta chromodomain binding to methylated histone tails; AID 540317; P83916; AlphaScreen HP1-beta / biotin-H3K9me3 peptide binding; Potency, µM (titrated, usually from 114 µM), inactives show top-dose activity change, negative = inhibition, usual class: inhibitors; actives 0.56% (n = 390,000); further: potency means the concentration at half of the fitted maximal effect; nearly all actives have a fitted effect of over 70% in size
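HP1-beta protein (50 nM final) preincubated 30 min at room temperature with biotinylated H3(1-18)K9me3 peptide (50 nM) in PBS pH 7.4, 0.01% Tween-20, then compound added for 30 min. AlphaScreen streptavidin donor/nickel chelate acceptor beads (10 ug/mL final), 30 min dark, luminescence read.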
An asterisk follows results filed as active; ? = inconclusive; . = not tested or not shown; ! = repeats disagree; [ ] = dose if it differs, or a comment. Unless noted, the call rests on the fitted dose curve; in most records, active means well fitted inhibition curve with a large enough effect; inconclusive means small, poorly fitted or top-dose-only effect; inactive means no such curve, though single readings can be large or run the other way.

SMILES	Six1-Eya2 blk	CtBP-E1A blk	JMJD2A Tudor inh	G9a block	BAZ2B block	HP1b binding inh
Cc1cc(C)c(-n2c(O)c(C=NCCN3CCOCC3)c(=O)[nH]c2=O)c(C)c1	2	3	2%	-5%	-2%	57%
CC(=O)c1cccc(OCC(O)CN2CC=C(c3ccccc3)CC2)c1 (configuration not stated)	-2	1	2.8µM*	?	71µM*	-35%
COc1cc(CN2CCNCC2)cc(OC)c1OC	2	1	-17%	.	4%	11%
O=C(Oc1ccccc1)N1CCC[C@@]2(CCN(Cc3cc(C(F)(F)F)cc(C(F)(F)F)c3)C2)C1	.	.	.	-1%[12.7 µM]	.	.
O=C1NC(=O)N(c2ccccc2)C(=O)/C1=C/C=C/c1ccco1	-9	3	-29%	35µM*	-35%	-19%
CCC(C)(S(=O)(=O)CC)S(=O)(=O)CC	.	.	.	-25%[12.7 µM]	.	.
CC[C@]12C=CCN3CCC4(c5cc(Br)c(OC)cc5N(C)C4[C@@](O)(C(=O)OC)[C@@H]1OC(C)=O)C32 (some centres not stated)	-3	.	-25%	35µM*	-14%	14%
Cn1c(O)c(/C=N/NC(=O)c2ccncc2)c(=O)[nH]c1=S	-14	.	79µM*	.	18%	56%
O=P1(N(CCCl)CCCl)NCCCO1 (configuration not stated)	-3	7	-26%	18µM*!	0%	24%
COc1ccc(O)c(CN2CCCC(C(=O)c3ccccc3SC)C2)c1 (configuration not stated)	?	-26	56µM*	.	50µM*	?
CN1C(=O)/C(=C/c2cccn2-c2ccc3ccccc3c2)C(=O)NC1=S	-79*	-21	?	?	45µM*	-27%
O=P(NS(=O)(=O)c1ccccc1)(Oc1ccccc1)Oc1ccccc1	7	6	?	56µM*	-39%	25%
Nc1nc(N)c2nc(CNc3ccc(C(=O)NC(CCC(=O)O)C(=O)O)cc3)cnc2n1 (configuration not stated)	.	.	.	2.7µM*!	-35%	.
CC(C)(C)NC[C@H](O)c1cc(Cl)c(N)c(Cl)c1	.	.	.	20%[21.5 µM]	.	.
Cc1c(N=Nc2c(O)[nH]c(=O)[nH]c2=O)c(=O)n(-c2ccccc2)n1C	-91*	.	13µM*	?	3.2µM*	67%
COc1cc2c(cc1OC)C(C)NCC2 (configuration not stated)	6	3	-5%	-22%[59 µM]	-2%	59%
CCC(CC)c1nnc(NC(=O)CC(C)c2ccccc2)s1 (configuration not stated)	0	1	-14%	?	1%	-14%
O=C(O)CP(=O)(O)c1ccc(Cl)cc1	3	1	40µM*	50µM*	-36%	29%
O=C(COc1ccc(Cl)cc1)N1CCN(C2CCCC2)CC1	-2	8	20µM*	8.9µM*	50µM*	?
CC(C)C[C@H]1C(=O)N2CCC[C@H]2[C@]2(O)O[C@](NC(=O)[C@@H]3C=C4c5cccc6[nH]cc(c56)C[C@H]4N(C)C3)(C(C)C)C(=O)N12	-2	?	50µM*	6.3µM*	-34%	-14%
C=C1Nc2ccccc2C(=O)N1c1ccccc1C	.	.	.	-8%[12.7 µM]	.	.
[Li+]	.	.	.	6%[59 µM]	.	.
CCC1(C)OC(c2ccccc2)=C/C(=C/C=C2C(=O)NC(=O)NC2=O)O1 (configuration not stated)	7	.	?	50µM*	40µM*	-5%
CCNC(=O)[C@H]1O[C@@H](n2cnc3c(N)ncnc32)[C@H](O)[C@@H]1O	8	-1	-1%	7%[59 µM]	-7%	37%
Cn1ccnc1P(=S)(c1nccn1C)c1nccn1C	-23	2	32µM*	3.5µM*	?	4%
SMILES	Six1-Eya2 blk	CtBP-E1A blk	JMJD2A Tudor inh	G9a block	BAZ2B block	HP1b binding inh
COc1ccc(CCNCc2ccccc2)cc1	10	.	7.1µM*	5%[2.33 µM]	25µM*	?
NC(Cc1nc2ccccc2[nH]1)c1ccc(Cl)cc1 (configuration not stated)	4	-7	-25%	40µM*	-25%	11%
CC1(C)c2[nH]c3ccccc3c2C[C@H]2C(=O)N(Cc3ccccc3F)C(=O)N21	.	.	?	.	.	-14%
c1ccc2c(CCN3CCCCC3)c[nH]c2c1	1	-21	.	.	.	.
Cc1nc(-c2ccc(-c3ccc(C(=O)N4CCc5cc6c(cc54)C4(CCN(C)CC4)CO6)cc3)c(C)c2)no1	.	.	.	-14%[12.7 µM]	.	.
CCCN(CCC)C1CCc2ccc(O)cc2C1 (configuration not stated)	0	-1	-12%	37%[12.7 µM]	9%	41%
COc1ccc(OCc2nnc(SCC(=O)NCC3CCCO3)n2N)cc1 (configuration not stated)	14	-9	-14%	.	.	?
O=C1NC(=S)NC(=O)C1=Cc1cccn1-c1ccc(O)cc1	?	5	25µM*	7.1µM*	-28%	?
O=C(N/N=C/c1c(O)n(C2CC2)c(=S)[nH]c1=O)c1ccccc1O	-83*	-85*	40µM*	25%[59 µM]	45µM*	17%
O=C(COc1ccc2ccccc2c1)N1CCN(Cc2c[nH]c3ccccc23)CC1	-1	4	8.9µM*	?	50µM*	?
C[C@@]12C(=O)N(Cc3ccco3)CC(=O)N1[C@H]1c3ccccc3OC[C@@H]1[C@@H]2c1ccccc1	-15	-9	?	.	.	-11%
CC1COC2=C1C(=O)C(=O)c1c2ccc2c1CCCC2(C)C (configuration not stated)	.	.	.	7.1µM*	.	.
Cc1cc(-c2cc(C)c(N)c(C)c2)cc(C)c1N	-5	-25	50µM*	.	.	?
